In the assay the test system is Plasmodium falciparum. Kind of assay: GSK_TCMDC: Inhibition of Plasmodium falciparum 3D7 in whole red blood cells, using parasite LDH activity as an index of growth. Test compounds present at 2uM. It counts as functional.
In the case of `CC(C)CN(c1nc(C(=O)NNC(=O)[C@H](CC2CC2)NC(=O)c2cc3cc(OCCN4CCCCC4)ccc3o2)cs1)C1CC1`, the Inhibition amounted to 97%.
Compound `COc1ccc(-c2nc(NC(=O)CSc3ccc([N+](=O)[O-])cc3)sc2C)cc1` returned an Inhibition of 100%.
For `C=Cc1sc(CNCCCNc2cc(=O)c3ccccc3[nH]2)c(C)c1Br` the value was 94%.
As for `CN1CCN(CCCN(Cc2ccc(-c3ccc(CNCc4ccc5c(c4)OCO5)cc3)cc2)C(=O)Nc2ccccc2)CC1.O=C(O)C(F)(F)F`, the figure is 94%; as for `CNC(=O)c1cnc(Nc2ccc(N3CCN(C)CC3)cc2)nc1Nc1cccc(OC)c1.O=C(O)C(F)(F)F`, 100%; as for `C=CCn1c(SCC(=O)Nc2cc(Cl)ccc2Cl)nc2sc(C)cc2c1=O`, 97%.
As for `Cc1[nH]c(C)c(-c2ccc(OCc3ccc(OC(F)(F)F)cc3)nc2)c(=O)c1Br`, the figure is 98%; as for `CCN(CC)CCN(Cc1ccc(-c2ccc(C(F)(F)F)cc2)cc1)C(=O)Cn1c(CCc2ccc(F)c(C#N)c2)nc(=O)c2ccccc21.O=C(O)C(O)C(O)C(=O)O`, 98%; as for `CC(C)C(NC(=O)c1c(F)cccc1F)C(=O)Nc1ccc(Cc2nc3ccccc3s2)cc1` (configuration not stated), 86%.
`Oc1ccc(Cl)cc1-c1cc(C(F)(F)F)nc(-c2ccccc2)n1` displayed an Inhibition of 99%.
For the compound `CCOC(=O)c1[nH]c2ccc(F)cc2c1NC(=O)CN1CCN(c2cccc(C(F)(F)F)c2)CC1`, the Inhibition is reported as 96%.
For `CC(C)(CNC(=O)[C@@H]1CCCN(CCOc2ccc(F)c(F)c2)C1)c1nc(-c2ccc(Cl)c(O)c2)c(-c2ccncc2)[nH]1.Cl` the value was 100%.

The values above are taken from ChEMBL document CHEMBL1157539, “Thousands of chemical starting points for antimalarial lead identification” (Nature, 2010).
